SMILES strings stand for the structures. Records with an inconclusive call do not appear. Where a call stands in place of a potency, no number is given. The source made the active and inactive calls. Calls come from the whole dose curve; as a rule, active = well fitted activation curve with a large enough effect; inconclusive = small, poorly fitted or top-dose-only effect; inactive = no such curve, though single readings can be large or run the other way.

The values that follow come from PubChem BioAssay AID489012 (National Center for Advancing Translational Sciences (NCATS), 2010).
Potency is the fitted concentration of half-maximal effect.

Sequence of Relaxin receptor 1 (Homo sapiens) (Q9HBX9 whole entry, looked up): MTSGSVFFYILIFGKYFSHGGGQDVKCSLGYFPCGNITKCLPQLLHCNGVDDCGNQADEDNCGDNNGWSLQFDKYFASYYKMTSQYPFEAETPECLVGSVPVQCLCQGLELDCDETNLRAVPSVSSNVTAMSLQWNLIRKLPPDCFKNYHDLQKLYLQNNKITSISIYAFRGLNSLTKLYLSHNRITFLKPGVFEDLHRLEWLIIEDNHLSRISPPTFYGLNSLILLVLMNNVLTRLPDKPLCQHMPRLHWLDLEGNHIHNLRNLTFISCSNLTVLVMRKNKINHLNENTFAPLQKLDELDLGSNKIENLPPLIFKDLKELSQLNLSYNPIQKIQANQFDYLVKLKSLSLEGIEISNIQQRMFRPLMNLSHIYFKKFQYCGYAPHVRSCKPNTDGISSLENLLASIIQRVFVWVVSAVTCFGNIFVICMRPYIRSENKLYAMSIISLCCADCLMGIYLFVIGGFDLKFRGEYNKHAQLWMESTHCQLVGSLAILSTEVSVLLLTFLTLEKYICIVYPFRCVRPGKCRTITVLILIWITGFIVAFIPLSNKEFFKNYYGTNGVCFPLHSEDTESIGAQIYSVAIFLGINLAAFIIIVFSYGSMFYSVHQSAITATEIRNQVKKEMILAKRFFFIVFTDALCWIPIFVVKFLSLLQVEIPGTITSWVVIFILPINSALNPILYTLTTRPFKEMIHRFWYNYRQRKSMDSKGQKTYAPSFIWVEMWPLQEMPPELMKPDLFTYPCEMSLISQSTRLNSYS

The assay concerns the target Relaxin receptor 1 (Homo sapiens) (UniProt Q9HBX9). The experiment in a line: qHTS Assay for Agonists of the Relaxin Receptor RXFP1: RXFP1 Hit Validation.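 For activation: cAMP rise lowers the TR-FRET signal in lysed cells with PDE4 inhibitor present.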 Note: nearly all actives have a fitted effect of over 65% in size. As to conditions: HEK293T-RXFP1 cAMP TR-FRET, 30 min; series mostly up to 115 µM. On the technique in general: In qHTS, concentration-response curves come from the screen itself.
For the molecule `CCc1nn(CC(=O)NCCCN2CCOCC2)c(=O)c2cc3sccc3n12`, the Potency entry was “inactive”.

For the molecule `Cc1ccnc(NS(=O)(=O)c2ccc(N3C(=O)c4ccccc4C3=O)cc2)n1`, the Potency was 18.8 µM (active).

In the case of `CC1(C)Cc2c(sc3ncnc(NN)c23)CO1`, the Potency entry is “inactive”.

In the case of `Cc1noc(NS(=O)(=O)c2ccc(N3Cc4ccccc4C3=O)cc2)c1C`, the Potency is 11.9 µM (active).

Turning to `Cc1ccc2cc(CN(C(=O)c3cccs3)c3ccccc3)c(=O)[nH]c2c1`, the Potency result was “inactive”.

Regarding `CC(NC(=O)c1ccccc1NC(=O)c1ccco1)C(=O)O` (stereo unspecified), the Potency result was “inactive”.

As to `CCc1nnc(NC(=O)CSc2nc(C)nc3c2c(=O)n(C)c(=O)n3C)s1`, the Potency is 17.3 µM (active).

As for `N#CCCSc1ncnc2c1oc1ccccc12`, the Potency was 19.4 µM (active).

Turning to `CC(=O)c1sc(NC(=O)C(C)C)nc1C`, the Potency is 15.4 µM (active).

Consider `CCOC(=O)c1sc(=NC(=O)c2ccc(S(=O)(=O)N(C)c3ccccc3)cc2)n(C)c1C`, for which the Potency is 19.4 µM (active).

In the case of `Cc1nn(CC(=O)NCCN2CCOCC2)c(=O)c2cc3sccc3n12`, the Potency entry is “inactive”.

In the case of `Cc1ccc(C(=O)Nc2ccccc2C(=O)NCc2ccco2)cc1`, the Potency result is “inactive”.

`COc1ccc(NC(=O)CSc2nc(-c3ccc(C)cc3)cc(C(F)(F)F)c2C#N)cc1`: the Potency entry is “inactive”.

`O=C1CN(c2nc3ccccc3n3cnnc23)CC(=O)N1CCc1ccccc1`: the Potency entry is “inactive”.

Turning to `COc1ccccc1CNC(=O)CCCc1nnc2n(C)c(=O)c3sccc3n12`, the Potency entry was “inactive”.

Turning to `C=CCOc1c(Cl)cc(CNc2ccc(N(C)C)cc2)cc1OC`, the Potency result is “inactive”.

With `CCN(CC)CCCN1C=C2C(=O)C(C)(OC(=O)C3CCCC3)C(=O)C=C2C=C1c1ccsc1` (stereo unspecified), the Potency entry is “inactive”.

On to `CCOc1ccccc1NC(=O)CSc1ccc2nnc(-c3cccnc3)n2n1`, for which the Potency result is “inactive”.

In the case of `CCOc1ccc2cc(C#N)c(SCC(=O)NC(C)CC)nc2c1` (stereo unspecified), the Potency was 4.88 µM (active).

Turning to `O=C(Nc1ccccc1C(=O)NCc1ccco1)c1ccccc1`, the Potency result was “inactive”.

On to `O=C(Oc1ccccc1)Oc1ccc2c(c1)oc(=O)c1ccccc12`, for which the Potency is 21.8 µM (active).

With `COC(=O)c1nc2ccc(N3CCOCC3)cc2c(C)c1C(=O)OC`, the Potency is 34.6 µM (active).

`CCN(CC)S(=O)(=O)c1ccc(C)c(NC(=O)Cn2cnc3cc([N+](=O)[O-])ccc3c2=O)c1`: the Potency was 38.9 µM (active).

Regarding `COC(=O)c1c(NC(=O)c2cccc(N3C(=O)CCC3=O)c2)sc2c1CCN(C(C)=O)C2`, the Potency entry is “inactive”.

With `CC(=O)CCCCn1c(=O)c2c(ncn2C)n(C)c1=O`, the Potency entry is “inactive”.

Consider `O=C(NCc1nnc2c(C(F)(F)F)cc(Cl)cn12)c1cccnc1`, for which the Potency result is “inactive”.

Turning to `CCN(CC)S(=O)(=O)c1ccc(N2CCOCC2)c(NC(=O)c2cc([N+](=O)[O-])ccc2Cl)c1`, the Potency entry is “inactive”.

Turning to `Nc1cc2ccncc2c2ccccc12`, the Potency entry is “inactive”.

In the case of `COc1ccc(OC)c(CNC(=O)C2CCN(C(=O)N(C)C)CC2)c1`, the Potency entry was “inactive”.

With `NC(=O)c1ccccc1NC(=O)CC12CC3CC(CC(C3)C1)C2`, the Potency result is “inactive”.

As for `CCN(CC)S(=O)(=O)c1cccc(N=Nc2c(O)c3ccccc3oc2=O)c1`, the Potency is 21.9 µM (active).

`O=C(CCc1nnc2ccc(NCCCN3CCCC3=O)nn12)NCc1ccccc1Cl`: the Potency result is “inactive”.

In the case of `CCC1(C)Cc2c(sc3c2c2ncnn2c2nnc(SCC(=O)NCc4ccco4)n32)CO1` (stereo unspecified), the Potency was 12.3 µM (active).

As to `CCn1c(=O)c2sccc2n2c(CCCC(=O)NCc3cccnc3)nnc12`, the Potency result is “inactive”.

As to `Cc1cccc(N2C(=O)C(O)=C(C(=O)c3cccs3)C2c2ccc(C(C)C)cc2)n1` (stereo unspecified), the Potency result is “inactive”.

On to `Nc1ncnc2c1ncn2C1OC(CO)C(O)C1O` (stereo unspecified), for which the Potency is 1.74 µM (active).
